Sampled rows, rich in hits. Any-hit rate of the full collection: about 17%.
TGFb inhibitor = inhibitors of TGF-b signaling; hit rate 1.2% among 410,000; HepG2 CAGA-GFP TGF-b/SMAD3 reporter, GFP fluorescence, 18 h; TGF-beta stimulated, 500 pg/mL final; AID 588855; Potency, µM (highest dose often 46.1 µM), without a hit: top-dose activity, negative = inhibition, actives largely listed as inhibitors; also: % is scaled to controls: 0 for no effect and ±100 for the full control effect; nearly all actives have a fitted effect of over 65% in size
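First, reporter cells (HEPG2 CAGA-GFP) rested 2 h at 37 degrees C. Next, compounds were pinned in and TGF-beta added to 500 pg/mL final. After 18 h, GFP was imaged per cell and summed per well.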
HT1080 IDH1KD tx = HT-1080 IDH1 knockdown cell toxicity (counter line). HT-1080 IDH1 knockdown viability, ATP luminescence, 48 h. Potency, µM (doses to about 46.1 µM), inactives show top-dose activity, negative = toxicity, most hits filed as cytotoxic. hit rate 2% among 360,000. AID 686971;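 also: 0% = DMSO wells and -100% = cell-free medium wells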
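After a 2 h attachment period, IDH1KD HT-1080 cells took pin-transferred compound for 48 h at 37 °C; ATP-based luminescence after 10 min room-temperature reagent incubation reported viability.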
TDP1 cell CPT = DT40-hTDP1 cell growth loss with CPT. chicken DT40 Tdp1-/-;hTDP1 cells + 20 nM CPT, ATP luminescence, 48 h. Potency, µM (highest dose often 46.2 µM), without a hit: at the top dose activity change, negative = growth inhibition, usual class: inhibitors. hit rate 12% among 420,000; also: % is scaled to controls: 0 for no effect and ±100 for the full control effect; nearly all actives have a fitted effect of over 55% in size
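Cell growth measured by CellTiter-Glo luminescence after a minimum 48 h, 37 C compound exposure with 20 nM CPT in Tdp1-knockout DT40 cells stably expressing hTDP1, seeded 400/well; qHTS titration format.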
HepG2 tox-1 = kills HepG2 cells in TGF-b inhibitor counter-screen; hit rate 0.76% among 410,000; HepG2 CAGA-GFP viability, ATP luminescence, 18 h; AID 588856; Potency, µM (series often up to 46.1 µM), without a hit: at the highest dose activity change, negative = cytotoxicity, usual class: cytotoxic
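CellTiter-Glo luminescence gave cytotoxicity after 18 hours at 37 degrees C. The cells were HepG2 CAGA-GFP in 1% FBS DMEM, stimulated with 500 pg/mL TGF-beta after compound addition. %Activity was normalised to no-cell wells (complete cell-killing) and DMSO (no toxicity), and curves were fitted and classified.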
DT40 TDP1 no CPT = qHTS for Inhibitors of human tyrosyl-DNA phosphodiesterase 1 (TDP1): qHTS in cells in absence of CPT; DT40 Tdp1-/- hTDP1 cells, no CPT, ATP luminescence, 48 h; Potency, µM (doses to about 46.2 µM), for the others: at the top dose activity change, negative = growth inhibition, hits mostly inhibitors; hit rate 15% among 420,000; AID 686978, 2013; also: % is scaled to controls: 0 for no effect and ±100 for the full control effect; nearly all actives have a fitted effect of over 55% in size
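Camptothecin absent (DMSO only). Human TDP1-complemented DT40 knockout cells, 400 cells/well, 37 °C for minimum 48 hr; ATP measured via CellTiter-Glo, 30 min dark incubation, luminescence.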
HT1080NT lethal = kills 2HG-producing HT-1080-NT fibrosarcoma cells; hit rate 1.6% among 360,000; HT-1080-NT fibrosarcoma viability, CellTiter-Glo ATP luminescence, 48 h; Potency, µM (series often up to 46.1 µM), for inactives: top-dose activity, negative = less viability, usual class: cytotoxic;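 also: NT is the 2HG producing partner of a matched IDH1 knockdown line; 0% = DMSO-treated cells and -100% = media-only wells without cells; nearly all actives have a fitted effect of over 55% in size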
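750 cells/well, RPMI + 5% FBS; 2 h settle, compound pin-transfer, 48 h at 37 degrees C. CellTiter-Glo 10 min RT, luminescence. Normalized to DMSO and media-only wells.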
TGFb confirm = confirmation of TGF-b signaling inhibitors in HepG2 reporter cells; HepG2 CAGA-GFP TGF-b reporter, GFP fluorescence, 18 h; cells stimulated with TGF-beta, 500 pg/mL; shares compounds with TGFb inhibitor; hit rate 63% among 1,600; Potency, µM (titrated, usually from 46.1 µM), without a hit: at the top dose activity, negative = inhibition, actives largely listed as inhibitors; also: % is scaled to controls: 0 for no effect and ±100 for the full control effect; nearly all actives have a fitted effect of over 65% in size
HepG2 tox-2 = counter-screen for TGF-b inhibitors: cytotoxicity in HepG2 cells | hit rate 27% among 1,600 | AID 720535 | Potency, µM (series often up to 46.1 µM), inactives show at the highest dose activity, negative = cytotoxicity, actives largely listed as inhibitors | shares compounds with TGFb inhibitor | HepG2 CAGA-GFP viability, ATP luminescence, 18 h; cells stimulated with TGF-beta, 500 pg/mL; also: % is scaled to controls: 0 for no effect and ±100 for the full control effect; nearly all actives have a fitted effect of over 70% in size
CCL64 TGFb inh = orthogonal confirmation of TGF-b inhibitors in CCL64 cells. shares compounds with TGFb inhibitor. CCL64 CAGA-GFP reporter, TGF-b stimulated, GFP fluorescence, 18 h. hit rate 41% among 1,600. Potency, µM (doses to about 46.1 µM), inactives show at the highest dose activity, negative = inhibition, usual class: inhibitors; also: nearly all actives have a fitted effect of over 65% in size
COP TGFb inh = blocks TGF-b signaling in HepG2 COP reporter; shares compounds with TGFb inhibitor; HepG2 COP-GFP TGF-b reporter, GFP fluorescence, 18 h; cells stimulated by added recombinant TGF-beta; Potency, µM (top dose mostly 46.1 µM), inactives show at the top dose activity, negative = inhibition, most hits filed as inhibitors; hit rate 3% among 1,600; also: nearly all actives have a fitted effect of over 70% in size
An asterisk follows results filed as active; ? = inconclusive; . = not tested or not shown; [ ] = another dose, or the depositor's remark. Calls follow the shape of the dose curve; as a rule, active = well fitted curve in the direction sought with a large enough effect; inconclusive = small, poorly fitted or top-dose-only effect, or another doubt; inactive = no such curve, though single readings can be large; an effect the other way counts as inactive or inconclusive. Potency is read from the fitted curve at half-maximal effect.

SMILES	TGFb inhibitor	HT1080 IDH1KD tx	TDP1 cell CPT	HepG2 tox-1	DT40 TDP1 no CPT	HT1080NT lethal	TGFb confirm	HepG2 tox-2	CCL64 TGFb inh	COP TGFb inh
O=C(NCCc1cccnc1)c1cc(COc2ccc(F)cc2Cl)on1	13µM*	15µM*	?	-19%	?	?	?	-23%	?	3%
CCc1cc(Cn2nc(-c3ccccc3)cc2C(=O)NCc2ccc(C)cc2)on1	-1%	1%	?	-27%	?	1%	.	.	.	.
CCc1nc2c(OCc3cc(Cl)cc(Cl)c3)cccn2c1N(C)C(=O)c1ccc(OC)cc1	4µM*	?	18µM*	-31%	16µM*	?	?	?	?	49%
COc1cc(OC)c(OC)cc1CNc1cc(C)ccc1OC	?	-28%	?	-22%	?	?	6.5µM*	-14%	-17%	0%
O=C(Nc1ccc(Cl)cc1)/C(=C/c1cccc(O)c1)c1nc2ccccc2s1	2.8µM*	4.1µM*	5.2µM*	-82%	4.6µM*	4.6µM*	8.2µM*	13µM*	4.1µM*	-16%
CCOc1ccc(NC(=S)NC23CC4CC(CC(C4)C2)C3)cc1	8%	0%	?	1%	?	1%	.	.	.	.
COc1ccc(N(C(=O)CCl)C(C(=O)NCCc2ccccc2)c2cccs2)cc1Cl (stereo unspecified)	7.9µM*	5.8µM*	2.6µM*	-102%	1.5µM*	18µM*	4.6µM*	5.2µM*	2.1µM*	21µM*
Cc1ccc(-c2csc(NC(=O)CCNC(=O)c3ccc(Cl)cc3)n2)cc1	?	-1%	?	-64%	?	-7%	-17%	2%	?	5%
COc1cccc(S(=O)(=O)N2CCN(Cc3ccc4c(c3)OCO4)CC2)c1	1%	6%	5%	-4%	-12%	0%	.	.	.	.
Cc1cn([C@H]2C[C@H](O)[C@@H](/C=C/C(=O)NCCN3CCCCC3)O2)c(=O)[nH]c1=O	-7%	11%	14%	3%	16%	5%	.	.	.	.
CN1CCC(NC(=O)Nc2ccc(Br)cc2)CC1	0%	3%	-15%	-6%	?	-21%	.	.	.	.
O=C(Nc1ccc(Cl)cc1)c1cc2c(cc1O)[nH]c1ccccc12	6.3µM*	15µM*	3.3µM*	-45%	4.1µM*	15µM*	7.3µM*	5.2µM*	3.3µM*	70%
Fc1ccccc1N1CCN(CC2CCCCC2)CC1	-18%	-2%	-20%	-24%	-7%	-9%	.	.	.	.
COc1ccc(OC)c2[nH]c(=O)c(CCNS(=O)(=O)c3ccc(F)cc3)cc12	3%	0%	-1%	13%	-17%	9%	.	.	.	.
Cc1ccc(C(=O)Nc2nc(C)c(C(=O)Nc3ccc4c(c3)CCC4)s2)cc1	11µM*	4.1µM*	1.3µM*	-3%	1.3µM*	2.3µM*	15µM*	?	8.2µM*	22%
CCOC(=O)C1=C(C)Nc2ccccc2N=C1NC(=O)C(CC)c1ccccc1 (stereo unspecified)	-4%	1%	-6%	-15%	-23%	5%	.	.	.	.
CCCCOC(=O)Nc1ccc(S(=O)(=O)Nc2ccc([N+](=O)[O-])cc2)cc1	7.9µM*	-2%	-7%	-9%	-2%	11%	?	-6%	-14%	-9%
COc1cccc(NC(=O)C(NCCC(C)C)c2ccccc2)c1 (stereo unspecified)	13µM*	-9%	?	-31%	?	-2%	?	-5%	-28%	-6%
O=C(COc1ccc(-c2nnc(N3CCCCC3)c3ccccc23)cc1)N1CCCCC1	18µM*	?	?	-32%	16µM*	-23%	23µM*	-20%	-35%	2%
Cc1cccc(-n2c(=O)c3c(c4cc(C)ccc4n3C)n(CC(=O)N3CCCC3)c2=O)c1	8%	.	-6%	0%	2%	.	.	.	.	.
Cc1cc(C)nc(/N=C(\N)Nc2ccccc2-c2ccccc2)n1	10µM*	?	16µM*	-34%	12µM*	?	?	?	?	71%
COc1ccc(C2CC(c3ccccc3OC(C)=O)=NN2C(=O)/C=C/c2ccccc2)cc1OC (stereo unspecified)	10µM*	?	?	-21%	?	-20%	18µM*	-25%	?	2%
Cc1ccc(NC(=O)CN2CC(C)SC2=NC2CCCCC2)cc1 (stereo unspecified)	?	-30%	?	-33%	?	?	?	-12%	8%	17%

Source: PubChem (National Center for Advancing Translational Sciences (NCATS))
